# In PubChem BioAssay (EPA / NIEHS):
# Results filed as inconclusive are left out. The source made the active and inactive calls. How the source made its calls: active means hit-call score of the fitted dose curve at least 0.9, where 1 is the maximum; inconclusive means response in the unintended direction; inactive means score below 0.9.
# Key:
# [1] = biological target: Estrogen receptor (Homo sapiens) (UniProt P03372); test: OT_ER_ERaERa_1440: Odyssey Thera (OT) 24-hour HEK293T Protein-Complementation Assay for Estrogen Receptor-alpha/-alpha Homodimer (AID 2283349);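 further: hits raise fluorescence above DMSO for agonists and antagonists alike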
# Outline: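 HEK293T, stable ERα LBD (aa 310-547) homodimer PCA; 24 h compound exposure; mean fluorescence intensity (nuclear for agonists, nuclear plus cytoplasmic for antagonists) vs vehicle; positive fitting direction, DMSO baseline.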
# [2] = biological target: Estrogen receptor (Homo sapiens) (UniProt P03372); test: OT_ER_ERaERa_0480: Odyssey Thera (OT) 8-hour HEK293T Protein-Complementation Assay for Estrogen Receptor-alpha/-alpha Homodimer (AID 2283351);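 further: rise in fluorescence from reassembled reporter fragments on ERα LBD homodimer in nucleus or whole cell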
# Outline: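 Measures ERα LBD (aa 310-547) homodimer complementation in stably transfected HEK293T at 8 h post-dose, with fluorescence intensity quantified on a laser scanning cytometer relative to DMSO controls.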
# [3] = biological target: T1, Estrogen receptor (Homo sapiens) + Estrogen receptor beta (Homo sapiens) (UniProt P03372+Q92731); test: OT_ER_ERaERb_0480: Odyssey Thera (OT) 8-hour HEK293T Protein-Complementation Assay for Estrogen Receptor-alpha/-beta Heterodimer (AID 2283352)
# Outline: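 HEK293T cells expressing ER-alpha/ER-beta LBD fusions to complementary reporter fragments were dosed with compound for 8 hours. Heterodimer formation was read as increased nuclear (agonist) or nuclear plus cytoplasmic (antagonist) mean fluorescence intensity versus DMSO vehicle.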
# [4] = biological target: T1, Estrogen receptor (Homo sapiens) + Estrogen receptor beta (Homo sapiens); test: OT_ER_ERaERb_1440: Odyssey Thera (OT) 24-hour HEK293T Protein-Complementation Assay for Estrogen Receptor-alpha/-beta Homodimer (AID 2283356);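 further: heteromer of ER alpha and ER beta binding domains; hits raise reporter fluorescence and both agonists and antagonists give an increase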
# Outline: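 HEK293T cells stably expressing a PCA pair of ERα LBD (aa 310-547) and ERβ LBD (aa 263-489) were dosed for 24 h. Fluorescence intensity increase versus DMSO vehicle was fitted as gain-of-signal.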
# [5] = biological target: Estrogen receptor beta (Homo sapiens) (UniProt Q92731); test: OT_ER_ERbERb_0480: Odyssey Thera (OT) 8-hour HEK293T Protein-Complementation Assay for Estrogen Receptor-beta/-beta Homodimer (AID 2283357);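 further: active means signal gain over DMSO baseline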
# Outline: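 ER-beta LBD homodimer PCA stably expressed in HEK293T; 8 h compound exposure, then formaldehyde fixation and Draq5 staining. Gain in nuclear/cytoplasmic fluorescence intensity versus DMSO vehicle, read on laser scanning cytometer.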
# [6] = biological target: PGR (gene 5241) (UniProt P06401); test: NVS_NR_hPR: NovaScreen (NVS) Nuclear Receptor Binding Assay for human Progestron Receptor (PR) (AID 2283360);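 further: active means loss of bound radioligand signal versus DMSO baseline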
# Outline: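 Competitive displacement of a labelled radioligand from T47D-derived receptor protein is measured in a cell-free format. Initial testing uses 25 uM in duplicate, with positive and negative controls on every plate.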
# [7] = biological target: Retinoic acid receptor alpha (Homo sapiens) (UniProt P10276); test: NVS_NR_hRAR_Antagonist: NovaScreen (NVS) Nuclear Receptor Binding Assay for human Retinoic Acid Alpha Receptor Antagonism (RAR) (AID 2283358)
# Outline: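 RARalpha antagonism was read by TR-FRET as loss of binding signal versus DMSO, 2 h after chemical addition, in a biochemical format. Single-concentration duplicates (25 uM) were run first, and actives were retested in concentration series.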
# [8] = biological target: human Peroxisome Proliferator-activated Receptor alpha (PPARa), PPARA (gene 5465) (UniProt Q07869); test: NVS_NR_hPPARa: NovaScreen (NVS) Nuclear Receptor Binding Assay for human Peroxisome Proliferator-activated Receptor alpha (PPARa) (AID 2283359);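 further: activity means loss of TR-FRET signal versus DMSO baseline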
# Outline: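 Loss of TR-FRET binding signal relative to DMSO was measured 1 h after chemical addition to extracted receptor protein. Chemicals were first tested in duplicate at 25 uM, and actives were followed up in concentration series.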
# [9] = biological target: Androgen Receptor/SRC-1 Co-activator, AR (gene 367) (UniProt P10275); test: OT_AR_ARSRC1_0960: Odyssey Thera (OT) 16-hour HEK293T Protein-Complementation Assay for Androgen Receptor/SRC-1 Co-activator (AID 2283353);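 further: actives raise the signal above DMSO so potency reflects increased AR and SRC-1 complex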
# Outline: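 Sixteen-hour cell assay: Venus halves fused to AR and SRC-1 in HEK293T report binding. Images at 488/635 nm give an N/C ratio in the 488 nm channel over ≥400 cells, analysed as signal increase over DMSO.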
# [10] = biological target: Androgen Receptor/SRC-1 Co-activator, AR (gene 367) (UniProt P10275); test: OT_AR_ARSRC1_0480: Odyssey Thera (OT) 8-hour HEK293T Protein-Complementation Assay for Androgen Receptor/SRC-1 Co-activator (AID 2283354);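 further: hits raise the complementation signal above DMSO so AC50 marks enhancers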
# Outline: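 Reconstituted split-Venus YFP signal from AR–SRC-1 interaction, read by imaging 8 h post-dose in stable HEK293T lines. The 488 nm nucleus-to-cytoplasm ratio (≥400 cells/image) was fitted upward against DMSO.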
# [11] = biological target: Retinoic acid receptor alpha (Homo sapiens) (UniProt P10276); test: NVS_NR_hRARa_Agonist: NovaScreen (NVS) Nuclear Receptor Binding Assay for human Retinoic Acid Alpha Receptor Agonism (RAR) (AID 2283361)
# Outline: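 Agonist-mode TR-FRET binding format using extracted protein, measured at 2 h post-dosing. Initial duplicate single-point screen at 25 uM preceded concentration series for actives; activity was normalized to DMSO baseline.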
# Chain of Estrogen receptor beta (Homo sapiens) (Q92731 whole entry, looked up, the tested form may be a part): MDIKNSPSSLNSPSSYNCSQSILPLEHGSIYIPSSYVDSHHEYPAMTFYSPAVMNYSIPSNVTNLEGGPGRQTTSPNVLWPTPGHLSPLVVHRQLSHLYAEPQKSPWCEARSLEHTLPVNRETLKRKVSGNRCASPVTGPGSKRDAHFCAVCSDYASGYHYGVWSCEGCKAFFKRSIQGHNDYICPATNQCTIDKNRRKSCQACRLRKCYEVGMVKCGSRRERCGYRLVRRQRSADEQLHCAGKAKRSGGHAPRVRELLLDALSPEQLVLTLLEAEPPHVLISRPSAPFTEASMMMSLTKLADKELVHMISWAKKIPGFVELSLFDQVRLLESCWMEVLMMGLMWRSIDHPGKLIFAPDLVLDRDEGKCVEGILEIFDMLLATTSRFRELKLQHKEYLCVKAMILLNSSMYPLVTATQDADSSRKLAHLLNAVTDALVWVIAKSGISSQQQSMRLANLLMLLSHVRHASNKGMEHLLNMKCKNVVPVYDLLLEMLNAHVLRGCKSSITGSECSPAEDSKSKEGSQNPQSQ
# Chain of PGR (gene 5241) (P06401 whole entry, looked up): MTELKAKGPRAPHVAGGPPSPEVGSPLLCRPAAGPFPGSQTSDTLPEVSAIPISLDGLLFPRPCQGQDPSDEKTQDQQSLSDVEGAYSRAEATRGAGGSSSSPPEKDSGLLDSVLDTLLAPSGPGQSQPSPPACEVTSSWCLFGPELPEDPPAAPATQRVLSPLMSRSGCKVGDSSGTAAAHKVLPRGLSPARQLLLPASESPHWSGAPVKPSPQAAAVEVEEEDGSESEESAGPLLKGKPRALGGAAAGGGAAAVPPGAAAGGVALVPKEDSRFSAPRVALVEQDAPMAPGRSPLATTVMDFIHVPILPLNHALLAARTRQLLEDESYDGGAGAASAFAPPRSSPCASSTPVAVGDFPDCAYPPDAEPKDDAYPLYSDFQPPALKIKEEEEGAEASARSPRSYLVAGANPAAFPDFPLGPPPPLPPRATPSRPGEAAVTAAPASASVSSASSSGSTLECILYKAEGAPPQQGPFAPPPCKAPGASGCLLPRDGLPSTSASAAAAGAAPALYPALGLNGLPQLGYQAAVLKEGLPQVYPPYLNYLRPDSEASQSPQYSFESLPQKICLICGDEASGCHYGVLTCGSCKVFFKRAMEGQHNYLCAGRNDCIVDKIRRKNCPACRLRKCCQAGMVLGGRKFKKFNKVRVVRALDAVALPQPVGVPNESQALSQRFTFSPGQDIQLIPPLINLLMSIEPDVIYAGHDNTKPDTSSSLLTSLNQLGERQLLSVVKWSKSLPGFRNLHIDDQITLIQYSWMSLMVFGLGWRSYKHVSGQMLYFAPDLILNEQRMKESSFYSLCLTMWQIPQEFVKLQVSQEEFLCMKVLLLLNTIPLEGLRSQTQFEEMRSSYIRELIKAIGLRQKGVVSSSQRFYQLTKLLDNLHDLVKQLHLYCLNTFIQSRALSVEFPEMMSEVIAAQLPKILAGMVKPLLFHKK
# Chain of Estrogen receptor (Homo sapiens) (P03372 whole entry, looked up, the tested form may be a part): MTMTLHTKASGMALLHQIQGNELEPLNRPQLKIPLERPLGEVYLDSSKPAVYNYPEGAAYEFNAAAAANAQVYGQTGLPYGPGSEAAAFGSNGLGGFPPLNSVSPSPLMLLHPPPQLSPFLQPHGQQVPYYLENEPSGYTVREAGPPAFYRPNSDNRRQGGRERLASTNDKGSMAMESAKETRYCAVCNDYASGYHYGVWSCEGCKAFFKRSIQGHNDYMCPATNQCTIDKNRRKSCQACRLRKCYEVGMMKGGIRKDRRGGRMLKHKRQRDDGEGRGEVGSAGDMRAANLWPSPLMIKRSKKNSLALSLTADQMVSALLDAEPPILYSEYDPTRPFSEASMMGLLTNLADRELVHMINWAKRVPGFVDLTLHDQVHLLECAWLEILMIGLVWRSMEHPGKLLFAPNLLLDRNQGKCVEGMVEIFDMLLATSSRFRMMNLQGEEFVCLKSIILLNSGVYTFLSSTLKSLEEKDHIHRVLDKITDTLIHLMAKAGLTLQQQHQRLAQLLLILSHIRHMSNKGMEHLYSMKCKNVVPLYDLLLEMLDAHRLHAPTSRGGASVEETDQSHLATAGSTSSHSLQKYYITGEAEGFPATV
# T1 sequence (P03372 whole entry, looked up, the tested form may be a part): as above
# T1 sequence (Q92731 whole entry, looked up, the tested form may be a part): as the sequence (Q92731 whole entry, looked up, the tested form may be a part) above
# Chain of Androgen Receptor/SRC-1 Co-activator, AR (gene 367) (P10275 whole entry, looked up, the tested form may be a part): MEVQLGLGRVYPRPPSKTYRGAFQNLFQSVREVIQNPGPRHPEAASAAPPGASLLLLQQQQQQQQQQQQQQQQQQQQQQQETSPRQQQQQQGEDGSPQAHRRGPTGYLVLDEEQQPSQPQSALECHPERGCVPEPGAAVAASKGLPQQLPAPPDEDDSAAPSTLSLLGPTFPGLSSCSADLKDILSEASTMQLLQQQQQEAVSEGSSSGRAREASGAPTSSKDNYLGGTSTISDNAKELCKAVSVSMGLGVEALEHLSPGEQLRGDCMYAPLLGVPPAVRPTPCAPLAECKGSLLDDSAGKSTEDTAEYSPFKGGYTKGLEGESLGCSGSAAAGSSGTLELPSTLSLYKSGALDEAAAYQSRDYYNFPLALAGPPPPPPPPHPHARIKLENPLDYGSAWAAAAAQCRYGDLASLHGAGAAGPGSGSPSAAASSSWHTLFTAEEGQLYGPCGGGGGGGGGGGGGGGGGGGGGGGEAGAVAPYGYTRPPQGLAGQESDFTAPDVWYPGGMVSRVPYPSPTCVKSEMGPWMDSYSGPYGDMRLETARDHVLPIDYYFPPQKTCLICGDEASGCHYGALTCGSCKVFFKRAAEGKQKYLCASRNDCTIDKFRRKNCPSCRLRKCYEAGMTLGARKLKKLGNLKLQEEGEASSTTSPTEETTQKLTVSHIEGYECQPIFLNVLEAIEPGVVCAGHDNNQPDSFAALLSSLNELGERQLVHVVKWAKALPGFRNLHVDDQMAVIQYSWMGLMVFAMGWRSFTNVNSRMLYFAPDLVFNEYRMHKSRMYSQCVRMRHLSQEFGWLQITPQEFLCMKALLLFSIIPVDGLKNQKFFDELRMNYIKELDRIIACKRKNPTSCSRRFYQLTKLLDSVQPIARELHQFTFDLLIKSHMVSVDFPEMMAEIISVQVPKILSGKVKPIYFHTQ
# Chain of human Peroxisome Proliferator-activated Receptor alpha (PPARa), PPARA (gene 5465) (Q07869 whole entry, looked up): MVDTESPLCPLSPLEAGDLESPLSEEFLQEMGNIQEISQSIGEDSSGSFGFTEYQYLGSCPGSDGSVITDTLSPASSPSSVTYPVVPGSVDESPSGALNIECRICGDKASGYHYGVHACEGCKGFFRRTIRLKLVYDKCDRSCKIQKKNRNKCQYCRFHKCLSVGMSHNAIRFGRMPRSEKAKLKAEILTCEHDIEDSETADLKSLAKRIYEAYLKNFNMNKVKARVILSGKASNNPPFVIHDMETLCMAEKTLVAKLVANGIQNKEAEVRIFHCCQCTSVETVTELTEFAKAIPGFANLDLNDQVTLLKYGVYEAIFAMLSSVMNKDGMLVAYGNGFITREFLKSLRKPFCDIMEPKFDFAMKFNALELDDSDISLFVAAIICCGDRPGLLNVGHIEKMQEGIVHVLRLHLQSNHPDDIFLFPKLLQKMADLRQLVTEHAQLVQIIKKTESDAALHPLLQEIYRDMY
# Chain of Retinoic acid receptor alpha (Homo sapiens) (P10276 whole entry, looked up): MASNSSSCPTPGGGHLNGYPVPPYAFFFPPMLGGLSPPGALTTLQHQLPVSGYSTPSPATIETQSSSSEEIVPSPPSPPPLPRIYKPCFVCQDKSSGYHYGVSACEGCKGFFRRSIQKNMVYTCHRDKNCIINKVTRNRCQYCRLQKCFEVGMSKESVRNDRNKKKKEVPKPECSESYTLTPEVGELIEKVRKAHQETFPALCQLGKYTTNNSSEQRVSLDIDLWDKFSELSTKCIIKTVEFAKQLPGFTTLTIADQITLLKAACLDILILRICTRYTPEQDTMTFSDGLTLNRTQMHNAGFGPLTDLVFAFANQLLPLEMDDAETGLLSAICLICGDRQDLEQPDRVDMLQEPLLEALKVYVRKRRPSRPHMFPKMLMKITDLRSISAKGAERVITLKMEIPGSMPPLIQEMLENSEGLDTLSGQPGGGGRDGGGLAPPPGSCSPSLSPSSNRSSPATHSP
smiles,measurement,setting,value
CNC(C)=O,outcome,[1],inactive
same,outcome,[2],inactive
same,outcome,[3],inactive
same,outcome,[4],inactive
same,outcome,[5],inactive
Cc1ccc(S(=O)(=O)NC(=O)NN2CCCCCC2)cc1,outcome,[1],inactive
same,outcome,[2],inactive
same,outcome,[3],inactive
same,outcome,[4],inactive
same,outcome,[5],inactive
CC(=O)c1ccccc1,outcome,[1],inactive
same,outcome,[2],inactive
CCOc1ccc2[nH]cc(C(=O)NCc3ccccc3)c(=O)c2n1,outcome,[1],inactive
same,outcome,[2],inactive
same,outcome,[3],inactive
same,outcome,[4],inactive
same,outcome,[5],inactive
O=C(O)[C@H](O)[C@@H](O)C(=O)O,outcome,[1],inactive
same,outcome,[2],inactive
same,outcome,[3],inactive
same,outcome,[4],inactive
same,outcome,[5],inactive
same,outcome,[6],inactive
c1ccc2cc3ccccc3cc2c1,outcome,[1],inactive
same,outcome,[2],inactive
same,outcome,[3],inactive
same,outcome,[4],inactive
same,outcome,[5],inactive
O=C(NO)C1(NS(=O)(=O)c2ccc(Oc3ccc(F)cc3)cc2)CCOCC1,outcome,[1],inactive
same,outcome,[2],inactive
same,outcome,[4],inactive
same,outcome,[5],inactive
same,AC50,[6],6.3 µM (active)
CCCCCCCC/C=C\CCCCCCCC(=O)OC[C@@H](O)[C@H]1OC[C@H](O)[C@H]1O,outcome,[1],inactive
same,outcome,[2],inactive
same,outcome,[3],inactive
same,outcome,[4],inactive
same,outcome,[5],inactive
same,outcome,[7],inactive
same,AC50,[8],0.845 µM (active)
C[C@@H](Oc1ccc(CNC(=O)c2cccnc2Oc2ccc3c(c2)OCO3)c(F)c1)C(=O)O,outcome,[1],inactive
same,outcome,[2],inactive
same,outcome,[3],inactive
same,outcome,[4],inactive
same,outcome,[5],inactive
same,outcome,[6],inactive
OCc1ccccc1,outcome,[1],inactive
same,outcome,[2],inactive
same,outcome,[3],inactive
same,outcome,[9],inactive
same,outcome,[4],inactive
same,outcome,[5],inactive
same,outcome,[6],inactive
OC(CCl)CCl,outcome,[1],inactive
same,outcome,[2],inactive
same,outcome,[3],inactive
same,outcome,[4],inactive
same,AC50,[8],40.2 µM (active)
COc1cc2c(c(OC)c1OC)-c1ccc(OC)c(=O)cc1[C@@H](NC(C)=O)CC2,outcome,[1],inactive
same,outcome,[2],inactive
same,outcome,[3],inactive
same,AC50,[9],0.133 µM (active)
same,outcome,[10],inactive
same,outcome,[4],inactive
same,outcome,[5],inactive
O=C(O)CO,outcome,[1],inactive
same,outcome,[2],inactive
same,outcome,[4],inactive
same,outcome,[5],inactive
OCCOCCOCCO,outcome,[1],inactive
same,outcome,[2],inactive
same,outcome,[3],inactive
same,outcome,[9],inactive
same,outcome,[10],inactive
same,outcome,[4],inactive
same,outcome,[5],inactive
NC(=O)NN=Cc1ccc([N+](=O)[O-])o1,outcome,[1],inactive
same,outcome,[2],inactive
same,outcome,[3],inactive
same,outcome,[4],inactive
CCCCCCCCN(C)C,outcome,[1],inactive
same,outcome,[2],inactive
same,outcome,[11],inactive
Cn1c(=O)c2[nH]cnc2n(C)c1=O,outcome,[1],inactive
same,outcome,[2],inactive
OC[C@H]1O[C@@](CO)(O[C@H]2O[C@H](CO)[C@@H](O)[C@H](O)[C@H]2O)[C@@H](O)[C@@H]1O,outcome,[1],inactive
same,outcome,[2],inactive
same,outcome,[4],inactive
same,outcome,[5],inactive
same,outcome,[6],inactive
NC(N)=O,outcome,[1],inactive
same,outcome,[2],inactive
same,outcome,[3],inactive
same,outcome,[4],inactive
same,outcome,[5],inactive
CCCCCCCCCCCCCCO,outcome,[1],inactive
same,outcome,[2],inactive
same,outcome,[3],inactive
same,outcome,[4],inactive
same,outcome,[5],inactive
same,outcome,[8],inactive
